Screening results (PubChem)
ABCB6 inh MLPCN = ABCB6 transporter inhibitors, primary screen, K562-ABCB6 cells, flow cytometry, MLPCN library; ATP-binding cassette sub-family B member 6 (Homo sapiens), Q9NP58; K562-ABCB6 porphyrin accumulation, 1 h; active compounds read low; fluorescence ratio to DMSO, % at 10 µM; hit rate 0.19% among 360,000; AID 602162, 2011;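 active = fluorescence ratio to DMSO below 75%, the collection mean minus 3 SD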;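 also: signal is porphyrin accumulated inside mitochondria; 100% equals median channel fluorescence of DMSO control wells; lower ratio means ABCB6 inhibition with less porphyrin fluorescence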
CRFR2-BP antag = antagonists of CRF-BP/CRF-R2 complex, primary screen, cell-based, HEK293, calcium dye fluorescence, uHTS. CRF-induced calcium fluorescence. inhibition, % at 11.8 µM. hit rate 0.59% among 350,000;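 active = inhibition of the ligand-induced calcium signal above about 50% at the single tested concentration, limit read from the data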
MEKK2mut PB1 HTS = MEK5 binding signal on mutant MEKK2 PB1, primary screen, biochemical, multiplex bead flow cytometry, Alexa488-MEK5; Alexa488-MEK5 binding to MEKK2 mutant; hit rate 0.35% among 290,000; percent response, % at 10 µM; in the data active = percent response above about 24%, passing the limit was not always enough
MEKK2 WT-MEK5 = modulators of MEK5 binding to wildtype MEKK2, primary screen, biochemical, multiplex bead flow cytometry, Alexa488-MEK5; binding response (% of control), % at 10 µM; hit rate 1.1% among 290,000; Mitogen-activated protein kinase kinase kinase 2 (Homo sapiens), Q9Y2U5; Alexa488-MEK5 binding to MEKK2 WT; actives lie on both sides; AID 1531, 2009; in the data active = binding response below about 67% or above about 130%
MEKK3 PB1 HTS = modulators of MEKK3-MEK5 PB1 binding, primary screen, biochemical, wildtype MEKK3, multiplex bead flow cytometry, Alexa488-MEK5 | Mitogen-activated protein kinase kinase kinase 3 (Homo sapiens), Q99759 | bead-based flow cytometry, Alexa488-MEK5 binding to MEKK3; actives lie on both sides; 0 = blocked by unlabeled MEK5, 100 = vehicle | binding response (% of control), % at 10 µM | hit rate 1.4% among 290,000 | AID 1529, 2009;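 active = binding response more than 3 SD above or below the average of its plate-row segment, actives on both sides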;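 also: Alexa488 bead fluorescence after subtracting the streptavidin-only scavenger bead signal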
Target sequence (Q99759 whole entry, looked up): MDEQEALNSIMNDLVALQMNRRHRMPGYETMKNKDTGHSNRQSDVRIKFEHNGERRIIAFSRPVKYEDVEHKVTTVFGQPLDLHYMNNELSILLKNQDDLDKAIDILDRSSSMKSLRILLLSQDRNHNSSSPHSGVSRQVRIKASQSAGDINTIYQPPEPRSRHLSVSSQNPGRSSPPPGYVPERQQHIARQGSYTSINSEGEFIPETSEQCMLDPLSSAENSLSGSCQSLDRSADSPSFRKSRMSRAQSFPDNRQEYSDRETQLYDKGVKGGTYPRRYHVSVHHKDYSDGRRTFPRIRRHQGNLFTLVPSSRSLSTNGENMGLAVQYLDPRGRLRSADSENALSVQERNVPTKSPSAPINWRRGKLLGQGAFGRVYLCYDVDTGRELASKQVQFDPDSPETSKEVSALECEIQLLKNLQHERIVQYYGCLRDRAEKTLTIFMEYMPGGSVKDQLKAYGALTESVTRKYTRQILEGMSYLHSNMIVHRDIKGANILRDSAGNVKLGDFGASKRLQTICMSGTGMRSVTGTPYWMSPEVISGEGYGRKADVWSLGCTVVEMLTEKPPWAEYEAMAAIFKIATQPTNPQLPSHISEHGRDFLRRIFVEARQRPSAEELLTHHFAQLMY
CRFBP-R2 agonist = agonists of CRF-BP/CRF-R2 complex, primary screen, cell-based, HEK293, calcium dye fluorescence, uHTS; activation, % at 13.2 µM; hit rate 0.46% among 350,000; CRF-binding protein / CRF receptor 2 complex (human); calcium dye fluorescence (FLIPR); percent of saturating CRF peptide response;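 active = activation of at least 50%, plus an integration ratio under a set limit after plate pattern correction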;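 also: plate controls were neutral control wells without compound for no effect and CRF at EC100 for full effect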
Starred values were filed as active, the others as inactive. Sampled rows, rich in hits. Any-hit rate of the full collection: about 2.9%.

`CC1(C)CC(=O)C2=C(C1)c1c(ccc3ccccc13)NC2c1cc([N+](=O)[O-])cc([N+](=O)[O-])c1O` (stereo not drawn) gave ABCB6 inh MLPCN 100, CRFR2-BP antag 78*, MEKK2mut PB1 HTS -15, MEKK2 WT-MEK5 81, MEKK3 PB1 HTS 98 and CRFBP-R2 agonist -1.
Cc1ccc(-c2nn(C)c(=O)c3ccccc23)cc1CO was read as ABCB6 inh MLPCN 99, CRFR2-BP antag 69*, MEKK2mut PB1 HTS -3, MEKK2 WT-MEK5 96, MEKK3 PB1 HTS 88 and CRFBP-R2 agonist -3.
Screening CC(C)C1Nc2c(O)cc(Cl)c([N+](=O)[O-])c2C2C=CCC21 (stereo not drawn) returned ABCB6 inh MLPCN 99, CRFR2-BP antag 59*, MEKK2mut PB1 HTS -4, MEKK2 WT-MEK5 97, MEKK3 PB1 HTS 99 and CRFBP-R2 agonist 33.
O=C(NCc1ccccn1)c1cc(S(=O)(=O)N2CCCCC2)ccc1Cl was read as ABCB6 inh MLPCN 94, CRFR2-BP antag -8 and CRFBP-R2 agonist 2.
COc1ccc(CNC(=O)c2cc3c(C)nc4ccccc4c3o2)c(OC)c1 was read as ABCB6 inh MLPCN 99, CRFR2-BP antag 58*, MEKK2mut PB1 HTS 5, MEKK2 WT-MEK5 110, MEKK3 PB1 HTS 108 and CRFBP-R2 agonist -6.
Screening N#Cc1ccccc1OCC(=O)Nc1ccc(S(=O)(=O)N2CCOCC2)cc1 returned ABCB6 inh MLPCN 99, CRFR2-BP antag -20 and CRFBP-R2 agonist 0.
Screening Cn1c(C(=O)NCCCN2CCCCCC2)cc2c(=O)n(C)c3ccccc3c21 returned ABCB6 inh MLPCN 97, CRFR2-BP antag -3, MEKK2mut PB1 HTS 6, MEKK2 WT-MEK5 107, MEKK3 PB1 HTS 95 and CRFBP-R2 agonist 6.
CCN(CC)c1ccc2cc(NC(=O)CCC(=O)O)c(=O)oc2c1 was read as ABCB6 inh MLPCN 98, CRFR2-BP antag -80, MEKK2mut PB1 HTS 10, MEKK2 WT-MEK5 104, MEKK3 PB1 HTS 108 and CRFBP-R2 agonist 88*.
Screening Cc1[nH]c2ccccc2c1/C=N/Nc1ccc([N+](=O)[O-])cc1 returned ABCB6 inh MLPCN inactive, CRFR2-BP antag -220, MEKK2mut PB1 HTS 43, MEKK2 WT-MEK5 24*, MEKK3 PB1 HTS 91 and CRFBP-R2 agonist 121*.
CCOc1cc(CNCCc2ccc(S(N)(=O)=O)cc2)ccc1OCc1ccccc1 was read as ABCB6 inh MLPCN 95, CRFR2-BP antag -51, MEKK2mut PB1 HTS 1, MEKK2 WT-MEK5 126, MEKK3 PB1 HTS 83 and CRFBP-R2 agonist 4.
For COc1ccc(NC(=O)C2Cc3c(-c4ccc(Cl)cc4)ccnc3O2)cn1 (stereo not drawn) the results were ABCB6 inh MLPCN 99.
For Cc1ccc(C(=O)Nc2ccc(S(=O)(=O)Nc3cnc4ccccc4n3)cc2)cc1 the results were ABCB6 inh MLPCN 91, CRFR2-BP antag 1, MEKK2mut PB1 HTS 1, MEKK2 WT-MEK5 102, MEKK3 PB1 HTS 100 and CRFBP-R2 agonist 0.
`Cc1nc(/N=C\c2ccc(N(C)C)cc2)sc1C` gave ABCB6 inh MLPCN 100, CRFR2-BP antag -10 and CRFBP-R2 agonist 0.
COc1ccccc1NC(=O)c1c(Nc2ccccc2C)sc(C(=O)Nc2cccc(Cl)c2)c1N was read as ABCB6 inh MLPCN 95, CRFR2-BP antag -9, MEKK2mut PB1 HTS -8, MEKK2 WT-MEK5 -3.0*, MEKK3 PB1 HTS 78 and CRFBP-R2 agonist -4.
`Cc1cc(C)c(S(=O)(=O)N2CCCCC2CCNC(=O)C(=O)NCc2ccco2)c(C)c1` (stereo not drawn) gave ABCB6 inh MLPCN 98, CRFR2-BP antag 0 and CRFBP-R2 agonist 0.
Screening Cc1ccc(C(=O)Nc2cccc(C(=O)N/N=C/c3ccc(F)cc3)c2)cc1 returned ABCB6 inh MLPCN 93, CRFR2-BP antag -1, MEKK2mut PB1 HTS 3, MEKK2 WT-MEK5 97, MEKK3 PB1 HTS 99 and CRFBP-R2 agonist -1.
